From paper PMC12864922, “TDP-43 directly inhibits mRNA accumulation in neurites through modulation of mRNA stability” come the findings set out here.

B1: ENSMUSG00000004113.485|Cacna1b (ssRNA)
RNA: GGGAGUUCUACAGUCCGACGAUCGCUUCGAUAUCCGCAUGCUACCUUUGACUAGUUUGCUGCCUGAAUAAUAUUUACAAACUAAACUUUGGAUUCUGCUCUUGUUUCUACAAUGAUUUUUUGUAUAAAGCAAAGUCCUUGGAUUAAAUAAAAACAACCCAAAAAAAAAAUCAAAAUCAAAACCCAGGAUGCAACUGGGUGAUACCUGAGGACAGUGUGUCUCAGUGCGUCGGUGGAGAGGGUAUACUGCCAGGAGAGCUCAAGAAAAAUUGAGAACUUCAGCAAAGUGCCUGUGAGCACUUGGCUCUUGCGGUCGCACUAGUGUGGAAUUCUCGGGUGUCAAGG
B2: ENSMUSG00000035202.103|Lars2|4:8 (ssRNA)
RNA: GGGAGUUCUACAGUCCGACGAUCGCUUCGAUAUCCGCAUGCUAGCUACACACUCCAGUGUCUUUUACCAUCACAGGCCCUGGCUCUGUGCUACCUCCCUAGAAUACCUGUGGUUCAUCACCUUCAGCUCACACUCCAUUCAGACAAUGCUCACUUAGGCCUACAAGCAAGGGAGAGGCUUAAGCACAAGGUCUUUAAGCUUGAUACUGUGCCUGGUCUCAAUGCCUAGAAAUUCCAACUUAACUGUCGCUAUCAUAAAGGAUUUUAAAUUUUUUUACAAGUGAGAACCUAGCAUGUCAAGGUCCUCUUGCGGUCGCACUAGUGUGGAAUUCUCGGGUGUCAAGG
B3: ENSMUSG00000022095.199|Fam160b2 (ssRNA)
RNA: GGGAGUUCUACAGUCCGACGAUCGCUUCGAUAUCCGCAUGCUACCCAUGCCACCUCUCGAAGCCGGGCACAGGUUGCCAGGAGGUGACAUGAAAGAGGAGGAAACUCCAUGACCUCUACAUCCCCCGCAGUCCUCCCAGCGGGGGAGGACUUCUCUGCUGCUCCGAAGAACAUCAUGCACUCCUGUGUGUGUGUGUGAGUGUGUGUGUGUGUGUGUGUGUGUGUGUGUGUGUAUGUGUGUGUAUAUGUGUGUGUGUGUGUGUAUGUGUGUGUGUGUGUGUGAGUGAGUGUGUGUGUGUGUGUGCUCUUGCGGUCGCACUAGUGUGGAAUUCUCGGGUGUCAAGG
B4: ENSMUSG00000022095.200|Fam160b2 (ssRNA)
RNA: GGGAGUUCUACAGUCCGACGAUCGCUUCGAUAUCCGCAUGCUACCACCUCUCGAAGCCGGGCACAGGUUGCCAGGAGGUGACAUGAAAGAGGAGGAAACUCCAUGACCUCUACAUCCCCCGCAGUCCUCCCAGCGGGGGAGGACUUCUCUGCUGCUCCGAAGAACAUCAUGCACUCCUGUGUGUGUGUGUGAGUGUGUGUGUGUGUGUGUGUGUGUGUGUGUGUGUAUGUGUGUGUAUAUGUGUGUGUGUGUGUGUAUGUGUGUGUGUGUGUGUGAGUGAGUGUGUGUGUGUGUGUGUGUGUGCUCUUGCGGUCGCACUAGUGUGGAAUUCUCGGGUGUCAAGG
B5: ENSMUSG00000022095.202|Fam160b2 (ssRNA)
RNA: GGGAGUUCUACAGUCCGACGAUCGCUUCGAUAUCCGCAUGCUAGCCGGGCACAGGUUGCCAGGAGGUGACAUGAAAGAGGAGGAAACUCCAUGACCUCUACAUCCCCCGCAGUCCUCCCAGCGGGGGAGGACUUCUCUGCUGCUCCGAAGAACAUCAUGCACUCCUGUGUGUGUGUGUGAGUGUGUGUGUGUGUGUGUGUGUGUGUGUGUGUGUAUGUGUGUGUAUAUGUGUGUGUGUGUGUGUAUGUGUGUGUGUGUGUGUGAGUGAGUGUGUGUGUGUGUGUGUGUGUGUGAGUGUGUGUGCUCUUGCGGUCGCACUAGUGUGGAAUUCUCGGGUGUCAAGG
B6: ENSMUSG00000032194.22|Kank2 (ssRNA)
RNA: GGGAGUUCUACAGUCCGACGAUCGCUUCGAUAUCCGCAUGCUAUCCCUCUGUCCCAUUCUGCCUCGGCAUUCCUCAGCCCCUGAACUUCCCUGAGGGAGCCCUGACAUCUACCAGGCUCAAGCUCCUGGAAGCCUUUCCCAGCACCCUGGGUUCAAAGCCAGAAAGCCAAGCUACAUUCUCCUCCCAGUUGGCACCAGUUGACAACGCCUUGGGUGUGGGUUUCUUGUAAAGAACAUAGAGAACAAUCAGCCGGCAAUUAUGGGAGGAGGAAGGGGGGGCAAGAAGAGAAAAUACUGUAUUCUCUCUUGCGGUCGCACUAGUGUGGAAUUCUCGGGUGUCAAGG
B7: ENSMUSG00000035202.148|Lars2 (ssRNA)
RNA: GGGAGUUCUACAGUCCGACGAUCGCUUCGAUAUCCGCAUGCUAUCUCCAACACGAAAAAAGCAAGGCAACUCUACCAAAGAAACUAAUUACAUACUUGUAUUCCCAAUAUGUGAGAAGCUGAGGAAGGAGGAUCAUGAGUUUAAAGCCAUCCUUGGUUACAUGAGACUCUUGUCUCAAAGAACUACCAGGGAUCCUAAUGGACAACAAAGGUUGAAAACCAUUGAAUUAAUAAAUGUUGUGAACCAUAAUUUCUACCCAGUCCUUCUUCCUUCAUUUUCAUCUCAUCUGGGAUAAGUUUAGCCCUCUUGCGGUCGCACUAGUGUGGAAUUCUCGGGUGUCAAGG
B8: ENSMUSG00000043670.75|Diras1 (ssRNA)
RNA: GGGAGUUCUACAGUCCGACGAUCGCUUCGAUAUCCGCAUGCUAUUUGAUCCCUGUGGAUCUGAAAACAGGGACCUGGCUAAGGAACUGCUCAUCCCAGUCAGGCCCAGAGAGGUUACCUUGCCUCUCCAUCUCUGUCCCUGUGUGCCCAGCCAUGCCCACUGUCCCUGUCCCUCACAUUCUAUCACUGUGACCUCUGGGGAGUGCCCAUUGACCUCAUCUUCCUUCACUAAUAUCUUAUUUCUUUCACCUGAUCCUGUCCUUUCCCCGUGACCUCUGACCUGUGGCCUUCCCUGGGUCCAGAACUCUUGCGGUCGCACUAGUGUGGAAUUCUCGGGUGUCAAGG
B9: ENSMUSG00000058297.201|Spock2 (ssRNA)
RNA: GGGAGUUCUACAGUCCGACGAUCGCUUCGAUAUCCGCAUGCUAAGGAAAUGGUUCCCUCUUGCCCCGACCAAUAGAAGGGCGUGUCCCCGAGACCCUUGUGAGGAACCACGGGGAGCUGUGACUUCCUGUGCCCAGAAGGUCCUGGAGGAGAGGCCCCAAAGCCUUAGUCCUCUCAGCCAUGACUUUCCUCUGUCUCAAGGGUCCCCAAGAUGGCCCUAGAAGAACCAUGCCCCAGACUCUAUUUAAAGCCCUAUAGCAUAUAUGAAUAGAGAACGGUGUAUCUAUCAGAGGGGACCACACUGCUCUUGCGGUCGCACUAGUGUGGAAUUCUCGGGUGUCAAGG
B10: ENSMUSG00000061578.1546|Ksr2|104:108 (ssRNA)
RNA: GGGAGUUCUACAGUCCGACGAUCGCUUCGAUAUCCGCAUGCUAAGAUCAUUUAUAAAGUUUUCUACACUUCUCAAAAAAAAAAAUAUUUCUAACCUUGGCUGUUGGACAGUCUGUGAGCCUGUGAGCCGGCAAGCCUGUUGUUUCUACACAUUAGUGCAAUGUUAGUGAGAAUCCAGUGUCUGAGUUAUUAAUGCCAAUAAAGAAUUUGAGAAUUACUGCAUCCGCUGCUGUCACUCCAGGUCAGAACUCUGCUGUUGUCUGUUGGAUGGAAGGAAGCUCCAGAGUGAGGAACAAUGGUUGCUCUCUUGCGGUCGCACUAGUGUGGAAUUCUCGGGUGUCAAGG
B11: ENSMUSG00000029636.29|Wasf3|57:61;103:107 (ssRNA)
RNA: GGGAGUUCUACAGUCCGACGAUCGCUUCGAUAUCCGCAUGCUAUCUCUGCACCCUCACAGUGGUAUUUCCCUGUAGCUUUAGUCCCUUUUGUAUUAACACACACAUUUGCUUCUGCACAUCCUUCUGGAUUUGUUGAGUAUUUACACACAAAUACUUAAGUGCCACAGAACACAGCACACCGUGCUGCACACCAGGAAACUCGCAGUAUUAGUGCAUCACCCUGGAACAGCAUCUUGCUUCCCUCUCAGCCGUGAGAGUCCCCUCUCCUGUCCAUCCUGAUUUGGUGGGCUUGCCACGUAUCUCUCUUGCGGUCGCACUAGUGUGGAAUUCUCGGGUGUCAAGG
B12: ENSMUSG00000029636.244|Wasf3 (ssRNA)
RNA: GGGAGUUCUACAGUCCGACGAUCGCUUCGAUAUCCGCAUGCUAUGACAGGGAAUGCCUGUGGGAUAAUUAAAAAUGGUUUUUGCUCAUGAGUUUGGGAUGUCACCCAGCCGCCCACAUCGCCUGCUAUGUGUGUGGACGCCUGUCCGCUUGGCCAGCUAUCCUGUAACACCUGCCAGUAGUAGGUUUUCCUCAUGUCACUAUGACAGUGAAAGCCCAUGUGCAAGCCCCUCCCUACGCCCUGCUUUGGCGUGUGUCUGAGUGCUCUGUGCUGCGCCAUGGCCAUCCUGGAGCCUGCGCACACGCUCUUGCGGUCGCACUAGUGUGGAAUUCUCGGGUGUCAAGG
B13: ENSMUSG00000061578.1047|Ksr2 (ssRNA)
RNA: GGGAGUUCUACAGUCCGACGAUCGCUUCGAUAUCCGCAUGCUACCUCUCCCUGGAGCUGGCAGCCAUGGUUGAUGGCUAUGGGAUACAAUGUGGAUCUUUAGAUGUGAAAGUCUGAUGACUCAAAUCAAAGUUUGGUUUUUCUUUUCUACUACUCUGAAGGAAAAUCUCAGCUUGGCUAUUUCUUCAUGUUUUAAAAAUGUCUUGACUUCUCUCAGCAACCAACUUCAGGUGCCAGGAUAUGAGAUGCUAAGGUUCAGGGGUGGUGGAGGUGAUUCUAUCCAGUGGCCAGCAAUACCCAAAAGCUCUUGCGGUCGCACUAGUGUGGAAUUCUCGGGUGUCAAGG

Whole data set: some 9,900 sequences, median “r (bound/input frequency ratio)” near 0.7, cut for the highest 2% near 6.5. The sample as a whole holds a higher share of the highest values than the screen did.

Sequence of TDP-43 (Q13148 whole entry): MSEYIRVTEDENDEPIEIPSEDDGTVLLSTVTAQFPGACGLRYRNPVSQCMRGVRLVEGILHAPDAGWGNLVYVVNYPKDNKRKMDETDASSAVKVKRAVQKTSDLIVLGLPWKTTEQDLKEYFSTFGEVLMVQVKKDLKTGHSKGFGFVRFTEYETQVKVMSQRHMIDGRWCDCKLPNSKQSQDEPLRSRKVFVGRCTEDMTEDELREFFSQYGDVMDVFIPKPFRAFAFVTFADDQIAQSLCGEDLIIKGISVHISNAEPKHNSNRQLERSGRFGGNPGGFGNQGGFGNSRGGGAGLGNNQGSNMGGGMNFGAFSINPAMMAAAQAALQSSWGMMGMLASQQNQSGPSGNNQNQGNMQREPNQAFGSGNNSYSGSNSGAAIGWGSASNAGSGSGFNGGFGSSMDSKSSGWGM

For the test, the target named is TDP-43 (Homo sapiens, UniProt Q13148 1-414). Nature of the test: RNA Bind-n-Seq with designed 260-mer pool; 25 mM Tris-HCl, 150 mM KCl, 3 mM MgCl2, BSA (printed 500 mg/mL), 20 units/mL SUPERase IN; pH not stated; 500 nM RNA pool, 1 h, 4 C; TDP-43 5, 50, 500 nM; high values mean tight binding. As to conditions: protein: recombinant; tags: SBP (GST cleaved off with PreScission; pGEX-GST-SBP). The essentials:
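Recombinant SBP-tagged TDP-43 at 5, 50 or 500 nM was captured on streptavidin beads, then incubated 1 h at 4 °C with 500 nM of an in vitro-transcribed 260-nt 3′ UTR oligo pool in 25 mM Tris-HCl, 150 mM KCl, 3 mM MgCl2, BSA and SUPERase IN. Bound RNA was washed, eluted with biotin, reverse transcribed, PCR-amplified and sequenced. Binding is R, each oligo's mapped-read-normalized abundance in the bound sample divided by its abundance in input. Duplicates used two independent protein batches.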
On to B1, for which the binding signal was 0.542 R (bound/input frequency ratio). B2: the binding signal was 0.427 R (bound/input frequency ratio). For the molecule B3, the binding signal is 8.67 R (bound/input frequency ratio). Take B4: the binding signal is 7.08 R (bound/input frequency ratio). On to B5, for which the binding signal was 7.21 R (bound/input frequency ratio). With B6 the figure was 0.911 R (bound/input frequency ratio); with B7, 0.0673 R (bound/input frequency ratio); with B8, 2.09 R (bound/input frequency ratio). For B9 the value was 0.372 R (bound/input frequency ratio).

B10: the binding signal is 0.542 R (bound/input frequency ratio).

As to B11, the binding signal is 0.499 R (bound/input frequency ratio). For B12 the value was 0.625 R (bound/input frequency ratio). B13: the binding signal is 0.12 R (bound/input frequency ratio).
